FUS yeast rescue: qHTS for Suppressors of FUS Proteinopathy: Primary screen using FUS-linked yeast assay; S. cerevisiae FUS-expressing, growth rescue, OD600, 24 h; Potency, µM (series often up to 76.6 µM), actives largely listed as activators; 390,000 tested, 0.24% active;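 note: plate controls were DMSO vehicle for no effect and reference control for full effect; nearly all actives have a fitted effect of over 55% in size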
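Yeast expressing FUS under galactose induction, OD 0.005 in 2% galactose medium; compounds in a dilution series, 24 h at 30C. Growth rescue by absorbance at 600 nm; CP55940 positive control, DMSO negative.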
Abeta rescue: qHTS for compounds that reverse cellular toxicity of Amyloid beta (A-beta) peptide in yeast: Primary Screen. yeast expressing A-beta42, growth rescue, OD600, 48 h; response scale: 0% DMSO, 100% iron-clioquinol control. Potency, µM (titrated, usually from 46.1 µM), hits mostly activators. 410,000 tested, 0.063% active; note: nearly all actives have a fitted effect of over 55% in size
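Growth rescue measured by 600 nm absorbance after 48 h yeast culture at 30 C with compound. Values normalized between DMSO and an equimolar ferric chloride plus clioquinol control.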
aSyn rescue: qHTS of alpha-syn Inhibitors; Potency, µM (titrated, usually from 46.1 µM), for the others: top-dose growth rescue (activation), hits mostly activators; Yeast expressing alpha-synuclein, growth rescue, BacTiter-Glo, 24 h; 370,000 tested, 0.14% active; note: % of control where 0% means no effect; nearly all actives have a fitted effect of over 65% in size
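Screening used galactose-induced yeast with toxic alpha-synuclein levels, exposed to compound for 24 hr at 30 deg C. Cell growth, read with BacTiter-Glo luminescence, gave the measured signal.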
Glioma ERSR ind: qHTS for Inducers of the Endoplasmic Reticulum Stress Response (ERSR) in Human Glioma: qHTS; Potency, µM, inactives show top-dose activation, most hits filed as activators; U87-MG GRP78 promoter luciferase reporter, 16 h; 420,000 tested, 0.02% active; AID 602332, 2012; note: series mostly up to about 76 µM; % of control where 0% means no effect; nearly all actives have a fitted effect of over 35% in size
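Stably transfected U87-MG human glioma cells carrying a GRP78-based luminescent sensor were seeded at 1000 cells/well, pin-dosed with compounds and incubated 16 h. Luciferase reagent was then added, and end-point luminescence was read after 10 min at room temperature.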
MBNL1-CUG inh: qHTS Assay for Inhibitors of MBNL1-poly(CUG) RNA binding | Potency, µM (series often up to 57.5 µM), for the others: at the top dose activity change, negative = inhibition, most hits filed as inhibitors | TR-FRET MBNL1-His/biotin-(CUG)12 binding, 665/545 ratio | 280,000 tested, 0.036% active | AID 2675, 2010 | Muscleblind-like protein 1 (Homo sapiens), Q9NR56; active = well fitted inhibition curve with a large enough effect in the signal ratio, with a control signal flat, not every such curve was filed as active; inconclusive = small, poorly fitted or top-dose-only effect, or effect the other way, or a change in a side signal; inactive = no such curve, though single readings can be large or run the other way; the % refers to the signal ratio; note: % is set by controls: 0 for no effect and ±100 for the full control effect
Target sequence (Q9NR56 whole entry, looked up): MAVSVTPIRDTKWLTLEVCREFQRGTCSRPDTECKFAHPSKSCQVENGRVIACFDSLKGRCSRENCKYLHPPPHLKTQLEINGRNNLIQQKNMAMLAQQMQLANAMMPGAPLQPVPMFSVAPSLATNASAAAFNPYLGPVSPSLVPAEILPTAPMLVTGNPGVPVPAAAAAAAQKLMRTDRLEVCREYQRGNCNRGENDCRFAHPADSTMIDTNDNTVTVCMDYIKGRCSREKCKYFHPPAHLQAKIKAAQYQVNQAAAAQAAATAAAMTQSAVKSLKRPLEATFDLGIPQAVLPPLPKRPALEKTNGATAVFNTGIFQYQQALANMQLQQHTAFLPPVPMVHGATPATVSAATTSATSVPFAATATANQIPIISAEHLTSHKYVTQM
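TR-FRET between His-tagged MBNL1 and biotin-(CUG)12 RNA, detected with Tb anti-His antibody (0.055 ng/ul) and streptavidin-XL665 (5 nM), 60 min at room temperature. Compounds titrated 92 nM to 58 uM; 665/545 nm ratio normalized to buffer and complex controls.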
TDP-43 yeast inh: qHTS of TDP-43 Inhibitors; TDP-43 expressing yeast growth rescue, BacTiter-Glo, 24 h; Potency, µM (series often up to 46.1 µM), without a hit: at the top dose growth rescue (activation), hits mostly activators; 410,000 tested, 1.8% active; AID 652104, 2013; note: % of control where 0% means no effect; nearly all actives have a fitted effect of over 50% in size
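In this qHTS, compounds that restore growth of yeast expressing TDP-43 appear as activators. Cells (OD600=0.02, galactose medium, raffinose-pregrown) are incubated with compound 24 hr at 30 deg C and growth is quantified by BacTiter-Glo.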
The depositor's hits bear a star; [ ] = remark or other dose. Rows were chosen to be rich in hits. Some 2% of all compounds tested hit in one or more screens of this group. Unless noted, calls come from the whole dose curve; as a rule, active = well fitted curve in the direction sought with a large enough effect; inconclusive = small, poorly fitted or top-dose-only effect, or another doubt; inactive = no such curve, though single readings can be large; an effect the other way counts as inactive or inconclusive. Potency is the fitted concentration of half-maximal effect.

Results for O=C(CCl)N1c2ccccc2Sc2ccc3ccccc3c21 ?
FUS yeast rescue: inactive; Abeta rescue: inactive; aSyn rescue: 18.3%; Glioma ERSR ind: -14.0%; TDP-43 yeast inh: 5.01µM*

Results for CCOC(=O)c1nc2sc3c(c2c(=O)[nH]1)CCCC3 ?
Abeta rescue: inactive; aSyn rescue: -0.6%; Glioma ERSR ind: -3.2%; MBNL1-CUG inh: inconclusive; TDP-43 yeast inh: -3.0%

Results for O=C(Nc1ccc(F)c(Cl)c1)C1Cc2c(-c3ccc(Cl)cc3)ccnc2O1 (configuration not stated) ?
FUS yeast rescue: inconclusive; Abeta rescue: inactive; aSyn rescue: inconclusive; Glioma ERSR ind: -2.6%; TDP-43 yeast inh: 35.5µM*

How did C[C@H]1[C@H](c2ccccc2)C[C@@H](C(=O)O)C1(C)C do in these assays?
FUS yeast rescue: inactive; Abeta rescue: inactive; aSyn rescue: -5.1%; Glioma ERSR ind: -3.4%; TDP-43 yeast inh: 14.1µM*

Results for Oc1cccc2ccc(/C=C/c3ccccc3Br)nc12 ?
FUS yeast rescue: inactive; Abeta rescue: inconclusive; aSyn rescue: inconclusive; Glioma ERSR ind: 4.4%; MBNL1-CUG inh: 5.4%; TDP-43 yeast inh: -65.7%

What do the screens show for `COc1ccc(S(=O)(=O)Nc2cccc3c2O[C@H](CN(C)Cc2ccc(-c4ccccc4)cc2)[C@@H](C)CN([C@H](C)CO)C3=O)cc1`?
FUS yeast rescue: 25.1µM*; Abeta rescue: inactive; aSyn rescue: -1.0%; Glioma ERSR ind: -1.9%; TDP-43 yeast inh: -0.6%

How did COc1cc(O)c(C(CC(=O)N2CCC(C)CC2)c2ccc3c(c2)OCO3)c(OC)c1 (configuration not stated) do in these assays?
FUS yeast rescue: inactive

How did COc1cccc(C(=O)Nc2nnc(-c3ccc(Cl)cc3)o2)c1 do in these assays?
FUS yeast rescue: inactive; Abeta rescue: inconclusive; aSyn rescue: inconclusive; Glioma ERSR ind: -0.9%; MBNL1-CUG inh: -0.1%; TDP-43 yeast inh: 3.16µM*

What do the screens show for `COc1ccc(/C=N/N2CCOCC2)cc1COc1ccc(F)cc1`?
FUS yeast rescue: inactive; Abeta rescue: inactive; aSyn rescue: 2.5%; Glioma ERSR ind: 3.1%; MBNL1-CUG inh: 11.1%; TDP-43 yeast inh: inconclusive

Results for O=C(CSc1nccn1-c1cccc(Cl)c1)Nc1cccc2ccccc12 ?
FUS yeast rescue: inactive; Abeta rescue: inactive; Glioma ERSR ind: -0.6%; TDP-43 yeast inh: 15.8µM*

How did O=C1c2sc3nc4ccccc4n3c2C(=O)N1c1ccccc1Cl do in these assays?
FUS yeast rescue: inactive; Abeta rescue: inactive; aSyn rescue: -0.9%; Glioma ERSR ind: 0.2%; MBNL1-CUG inh: 1.1%; TDP-43 yeast inh: 11.2µM*

How did FC(F)(F)c1ccc(-c2noc(-c3ccccc3Br)n2)cc1 do in these assays?
FUS yeast rescue: inactive; Abeta rescue: inactive; Glioma ERSR ind: -4.3%; TDP-43 yeast inh: 19.8%

How did O=C1C=C(c2ccc(-c3ccccc3)cc2)C[C@@H](c2ccc3c(c2)OCO3)C1 do in these assays?
FUS yeast rescue: inactive; Abeta rescue: inactive; aSyn rescue: 1.3%; Glioma ERSR ind: 0.8%; TDP-43 yeast inh: 11.9%

Results for CC(C)[C@H]1COCCS(=O)(=O)N1Cc1cccc([N+](=O)[O-])c1 ?
Glioma ERSR ind: -3.9%

How did CCN(CC)CCCNC(=O)CSc1nnc(-c2ccncc2)n1-c1ccc(OC)cc1 do in these assays?
FUS yeast rescue: inactive

How did CC(C)(C)NC(=O)[C@]1(C)CCC[C@@]2(C)C3CC[C@@]4(C)C[C@]3(CCC21)CC4=O (some centres not stated) do in these assays?
FUS yeast rescue: inactive; Abeta rescue: inactive; aSyn rescue: -6.4%; Glioma ERSR ind: -2.4%; TDP-43 yeast inh: -8.2%

Results for Cc1cc2c(c(-c3cnccn3)c1)OC(CNC(=O)c1c(F)cccc1Cl)C2 (configuration not stated) ?
Glioma ERSR ind: -3.5%

What do the screens show for `Cc1cccc(-n2ccnc2SCC(=O)Nc2ccccc2C(F)(F)F)c1`?
FUS yeast rescue: inactive; Abeta rescue: inactive; aSyn rescue: 3.4%; Glioma ERSR ind: -4.1%; TDP-43 yeast inh: 2.6%

Results for CCOC(=O)c1c(-c2cccc([N+](=O)[O-])c2)csc1NC(=O)C1CC1 ?
FUS yeast rescue: inactive; Abeta rescue: inactive; aSyn rescue: 4.9%; Glioma ERSR ind: -1.0%; MBNL1-CUG inh: 26.8%; TDP-43 yeast inh: 20.0%

Results for O=C(CCc1ccccc1)N[C@H]1[C@@H](OC(=O)c2ccc([N+](=O)[O-])cc2)CCC[C@]12C(=O)N(Cc1ccccc1)c1ccccc12 ?
FUS yeast rescue: inactive

Results for COc1ccc(Cl)cc1NC(=O)C1CC(c2ccccc2Cl)=NO1 (configuration not stated) ?
FUS yeast rescue: inactive; Abeta rescue: inactive; aSyn rescue: -1.9%; Glioma ERSR ind: -5.9%; TDP-43 yeast inh: 9.1%

What do the screens show for `O=[N+]([O-])c1ccc(NCCNS(=O)(=O)c2ccccc2)c(C(F)(F)F)c1`?
FUS yeast rescue: inactive; Abeta rescue: inactive; aSyn rescue: 0.1%; Glioma ERSR ind: -1.9%; MBNL1-CUG inh: inconclusive; TDP-43 yeast inh: 27.5%

Results for C=CCSc1nnc(-c2cc3c(C(F)(F)F)nn(C)c3s2)n1C ?
FUS yeast rescue: inactive; Abeta rescue: inactive; aSyn rescue: 0.4%; Glioma ERSR ind: -4.3%; MBNL1-CUG inh: -5.5%; TDP-43 yeast inh: 20.1%

Results for N#CC1c2ccccc2-c2ccccc2N1C(=O)c1ccccc1 (configuration not stated) ?
FUS yeast rescue: inactive; Abeta rescue: inactive; aSyn rescue: 22.4µM*; Glioma ERSR ind: -5.7%; TDP-43 yeast inh: 28.2µM*

Results for c1ccc(C(Cc2nc(-c3ccncc3)no2)c2ccccc2)cc1 ?
FUS yeast rescue: inactive; Abeta rescue: inactive; aSyn rescue: 0.7%; Glioma ERSR ind: -1.5%; MBNL1-CUG inh: 1.4%; TDP-43 yeast inh: 35.5µM*

How did CCOc1ccc(NC(=O)c2cnn3c2NC(c2ccccc2)=CC3c2cccc(OC)c2OC)cc1 (configuration not stated) do in these assays?
FUS yeast rescue: 22.4µM*; Abeta rescue: inactive; Glioma ERSR ind: -3.6%; TDP-43 yeast inh: 26.7%[9.22 µM]

Results for O=C(Nc1nc2ccccc2s1)C1CCCN1S(=O)(=O)c1ccc(Cl)cc1 (configuration not stated) ?
FUS yeast rescue: inconclusive; Abeta rescue: inactive; aSyn rescue: 19.4%; Glioma ERSR ind: -2.8%; MBNL1-CUG inh: 7.0%; TDP-43 yeast inh: 17.8µM*

What do the screens show for `CNc1nc(Nc2ccc(C)c(Cl)c2)c2cnn(C)c2n1`?
FUS yeast rescue: inactive; Abeta rescue: inactive; aSyn rescue: 1.3%; Glioma ERSR ind: -0.7%; MBNL1-CUG inh: -7.3%; TDP-43 yeast inh: 14.1µM*

Results for COCCNc1nc2cc(-c3ccccc3)sc2c(=O)n1C ?
FUS yeast rescue: inactive; Abeta rescue: inactive; aSyn rescue: 11.4%; Glioma ERSR ind: 2.5%; TDP-43 yeast inh: 20µM*

How did C[C@@H]1C[C@@H](CC(=O)NCC2Cc3cccc(-c4ccncc4)c3O2)NC(=S)N1 (some centres not stated) do in these assays?
Glioma ERSR ind: -2.3%

Compound activity as filed in PubChem.
